# PubChem BioAssay (NCI)
# This is part of a sample that, as a whole, favours compounds with a hit. Of some 79,000 tested, about 15% had one in any assay. Values without a mark were called inactive. Active and inactive are the calls of the source. No stated cut-off is given here; in the data, active means growth inhibition above about 70%; inactive means the rest.
# Assay: NCI Yeast Anticancer Drug Screen. Data for the mlh1 rad18 strain (AID 175)
# Conditions: S. cerevisiae mlh1 rad18 strain growth inhibition; at 50.0 µM; hits give high values
# Procedure, shortened: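 Vehicle-treated cultures served as the reference for growth inhibition in a yeast strain carrying DNA damage repair alterations exposed to each compound.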
row,SMILES,growth inhibition
1,COC(=O)c1nc(=S)[nH]c(C(=O)OC)c1C(=O)c1ccccc1O,30%
2,O=CNNC(=O)Nc1cccc2ccccc12,-25.5%
3,CCOC(=O)c1ccc(CSc2ccc(OC)cc2)cc1,78.6% (active)
4,COc1ccccc1/C=C1/Sc2scc(CC(=O)Nc3ccccc3)[n+]2C1=O,24.8%
5,CC(C)Cn1cnc2c(Sc3c([N+](=O)[O-])ncn3C)nc(N)nc21,7.15%
6,N=C1C(O)C2(I)c3ccccc3N3C(=N)C(O)C4c5ccccc5N1C4C32 (stereo not given),8.95%
7,CCCCCCCCCCCCCCCC[N+](C)(C)Cc1ccccc1,98.9% (active)
8,N#CC1(CCCI)CCCC1,6.1%
9,CCOC(=O)C1C(=O)CC(O)(c2ccccc2)C(C(=O)OCC)C1c1ccc(OC)cc1 (stereo not given),-3.7%
10,CCCCCCCCCCCCC(F)C(=O)OCC1OC(n2cc(C)c(=O)[nH]c2=O)CC1N=[N+]=[N-] (stereo not given),14.8%
11,C(=C/c1ccccc1)/C=N/N1CCN(/N=C/C=C/c2ccccc2)CC1,-7.05%
12,COc1cccc2c1oc(=O)c1ccccc12,-5.85%
13,COC(=O)c1nnn(-c2cc(Cl)ccc2Cl)c1C(=O)c1ccc(OC)cc1,-3.25%
14,Cc1ccc(C(C)C)nc1,26.7%
15,CCOc1ccccc1N1C(=O)C(=O)C(c2nc3ccccc3o2)C(=O)C1=O,-3.2%
16,CCCCCCC1(C=O)C(=O)NC(=O)N1C (stereo not given),-0.35%
17,Cn1c(=O)c2c(nc(Cl)n2Cc2ccc([N+](=O)[O-])cc2)n(C)c1=O,1%
18,S=c1sc2ccccc2n1CN1CCCC1,-6.65%
19,NN(CC(=O)O)CC(=O)O,20.9%
20,O=C1NC2CCC(NC(=O)N1c1ccccc1)C1=C2C1,-32.1%

row,SMILES,growth inhibition
1,COc1ccc2c(c1)CCCN2c1ccc(N=C(N)N)cc1,16.5%
2,O=C(O)Cc1cc2cccc([N+](=O)[O-])c2[nH]1,9.2%
3,CCOC(=O)C1SC(=S)N(c2ccccc2)C1N (stereo not given),11.8%
4,COc1cc(Cc2c(OC)c(OC)cc(C)c2C(=O)O)cc(OC)c1,-14.4%
5,C/C(=C\c1ccccc1)C(=O)c1ccccc1,20%
6,Cc1cc2nc3c(C(O)C(O)C(O)CO)nn(-c4ccccc4)c3nc2cc1C (stereo not given),16.1%
7,CCOc1ccccc1OCC,21.2%
8,Cc1ccc(NC(=O)/C=C2\CONC(c3ccccc3)=N2)cc1,1.75%
9,CC(=O)OC1CCC2(C)C(C1)CC(OC(C)=O)C1C2CC(OC(C)=O)C2(C)C(C(C)CC=C(c3ccccc3)c3ccccc3)CCC12 (stereo not given),8.45%
10,O=C1c2ccccc2C(O)(C#Cc2ccccc2)c2c1c(-c1ccccc1)c1ccccc1c2-c1ccccc1 (stereo not given),10.4%
11,C[n+]1ccc(NN)cc1,4.4%
12,O=C1OC(c2ccccc2)=CC1(Cc1ccccc1)Cc1ccccc1,-5.15%
13,CCSC(SCC)C(SCC)C(OC(=O)c1ccccc1)C(OC(=O)c1ccccc1)C(COC(=O)c1ccccc1)OC(=O)c1ccccc1 (stereo not given),33.3%
14,CCOC(=O)N1CCC2C(=C(C)C(C)C3=C2C(=O)c2ccccc2C3=O)C1 (stereo not given),7.1%
15,CCC(C)C(C)(O)CC (stereo not given),-4.8%
16,Cc1cc(O)c(C)c(C)c1C,12.1%
17,O=C1C(=O)N(CN2CCCCC2)c2ccccc21,17.9%
18,CN1CCCC(NC(c2ccccc2)c2ccccc2)C1 (stereo not given),18.9%
19,Cc1cccc(C)c1NC(=S)NC(=O)c1cccc(Cl)c1,-16.6%
20,C/C(=C\CC1C(=O)N(c2ccccc2)N(c2ccccc2)C1=O)CO,-11.9%
